Screening results as filed in PubChem.
Shown are actives, neighbours in structure and some others; about 5.9% of the full set was active somewhere.
GALK inhibitor: qHTS Assay for Inhibitors of Human Galactokinase (GALK); P51570; Purified GALK, Kinase-Glo residual ATP luminescence; Potency, µM (titrated, usually from 57.5 µM), usual class: inhibitors; 270,000 tested, 0.007% active
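Kinase-Glo Plus luminescence measured ATP left after a 1 h room-temperature reaction. The reaction used 5 nM GALK, 100 uM galactose and 35 uM ATP at pH 8.0 (20 mM HEPES, 5 mM MgCl2, 60 mM NaCl, 1 mM DTT, 0.01% BSA).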
Coupling enz: qHTS Assay for Inhibitors of Fructose-1,6-bisphosphate Aldolase from Giardia Lamblia: Coupling assay counterscreen | coupling enzyme system counterscreen, AmpLite Red fluorescence | activity change, negative = inhibition, % at 58.2 µM, hits read low | 290,000 tested, 0.67% active | AID 2472, 2010; in the data active = activity change below about -30%
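First, compound is pin-transferred into glyceraldehyde-3-phosphate coupling-enzyme reagent at 57.5 uM final and held 10 min at RT. Next, substrate, coupling system and AmpLite Red are added. After 20 min RT, fluorescence (525/598 nm) is read.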
TrxR1 substrate: qHTS Assay for Substrates of Mammalian Selenoprotein Thioredoxin Reductase 1 (TrxR1): qHTS; 390,000 tested, 0.01% active; purified TrxR1 substrate turnover, NADPH consumption readout; Potency, µM (doses to about 114 µM); AID 588456, 2011; note: nearly all actives have a fitted effect of over 50% in size
Target sequence (O89049 whole entry, looked up): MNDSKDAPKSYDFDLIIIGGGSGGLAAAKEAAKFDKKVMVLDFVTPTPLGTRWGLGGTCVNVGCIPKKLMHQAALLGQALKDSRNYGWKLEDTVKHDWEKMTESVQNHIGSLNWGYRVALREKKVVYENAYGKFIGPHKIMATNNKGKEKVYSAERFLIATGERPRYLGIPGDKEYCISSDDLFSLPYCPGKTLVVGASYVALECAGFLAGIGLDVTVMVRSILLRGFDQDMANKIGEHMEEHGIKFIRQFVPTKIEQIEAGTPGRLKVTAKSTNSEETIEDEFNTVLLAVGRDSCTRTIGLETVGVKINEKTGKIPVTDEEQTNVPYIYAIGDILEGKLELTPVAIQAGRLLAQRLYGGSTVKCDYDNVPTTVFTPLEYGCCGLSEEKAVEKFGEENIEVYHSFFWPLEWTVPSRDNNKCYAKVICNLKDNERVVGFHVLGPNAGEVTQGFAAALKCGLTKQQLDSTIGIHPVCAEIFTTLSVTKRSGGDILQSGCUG
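Rat TrxR1, dispensed at 90 nM, was prereduced with 400 uM NADPH (final) for 5 min at ~22 deg C, then incubated with compound 15 min before 400 uM selenite. A first-read NADPH fluorescence drop versus no-compound background flagged substrates.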
VP16 counter: VP16 counterscreen qHTS for inhibitors of ROR gamma transcriptional activity; Potency, µM (doses to about 53.6 µM), hits mostly inhibitors; 310,000 tested, 3.5% active; Drosophila S2 Gal4-VP16 UAS-luciferase, luminescence, 20 h;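 note: Gal4-VP16 expression switched on by copper sulfate through the metallothionein promoter; nearly all actives have a fitted effect of over 50% in size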
RORgamma inh: qHTS for inhibitors of ROR gamma transcriptional activity. Nuclear receptor ROR-gamma (Mus musculus), P51450. Drosophila S2 Gal4-RORgamma UAS-luciferase reporter, 20 h. Potency, µM (highest dose often 53.6 µM), most hits filed as inhibitors. 310,000 tested, 5.4% active; note: nearly all actives have a fitted effect of over 60% in size
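Schneider cells (Drosophila), stable Gal4 DBD–ROR gamma + UAS-luc; 1 hr cmpd preincubation; Cu2+ induction 700 uM final; 20 hr ambient; luminescence.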
rTrxR1 inhibitor: qHTS Assay for Inhibitors of Mammalian Selenoprotein Thioredoxin Reductase 1 (TrxR1): qHTS. Thioredoxin reductase 1, cytoplasmic (Rattus norvegicus), O89049. recombinant rTrxR1, NADPH fluorescence consumption, selenite substrate. Potency, µM (top dose mostly 114 µM), hits mostly inhibitors. 390,000 tested, 1% active; note: nearly all actives have a fitted effect of over 65% in size
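Rat TrxR1 (90 nM in the dispensed reagent) was pre-reduced with 400 uM NADPH for 5 min at room temperature, then incubated with compound for 15 min. After 400 uM selenite was added, NADPH fluorescence (Ex 340/Em 450 nm) was followed for 8 min.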
Large screens that a line does not name were inactive. Unless noted, calls come from the whole dose curve; as a rule, active = well fitted curve in the direction sought with a large enough effect; inconclusive = small, poorly fitted or top-dose-only effect, or another doubt; inactive = no such curve, though single readings can be large; an effect the other way counts as inactive or inconclusive.

c1ccc(C2Oc3ccccc3C3CC(c4cccs4)=NN32)cc1 (stereo not given)	VP16 counter inconclusive, RORgamma inh inconclusive, rTrxR1 inhibitor inconclusive (no result: GALK inhibitor)
CCCn1c2ccccc2c2cnn(CC(=O)NCc3cc(OC)ccc3OC)c(=O)c21	none (no result: GALK inhibitor, Coupling enz, VP16 counter, RORgamma inh)
S=C(NCc1ccco1)Nc1ccccc1Cl	RORgamma inh 10µM (no result: GALK inhibitor)
CCc1cccc(NS(=O)(=O)c2ccc3c(c2)n(C)c(=O)c(=O)n3C)c1	none (no result: GALK inhibitor, Coupling enz, VP16 counter, RORgamma inh)
Cc1ccc(NC(=O)c2nc[nH]c2C(=O)N2CCC(C)CC2)cc1	VP16 counter inconclusive, RORgamma inh 8.9µM
Cc1cc(C)nc(-n2nc(C)cc2NC(=O)CN2CCC(C)CC2)n1	VP16 counter inconclusive, RORgamma inh inconclusive
CC(c1ccccc1)n1cnc2ccccc21 (stereo not given)	RORgamma inh 12.6µM
C/C(=N\Nc1cccc2cccnc12)c1ccc[nH]1	RORgamma inh 3.55µM
COc1ccc(C(=O)N/N=C/c2ccc(N3CCOCC3)o2)cc1OC	Coupling enz -35, RORgamma inh inconclusive, rTrxR1 inhibitor 28µM
CC(=O)c1ccc(NC(=O)CSc2ccc(-c3sc(C)nc3C)nn2)cc1	none (no result: Coupling enz)
COc1ccc(C)cc1NS(=O)(=O)c1ccc2c(c1)NC(=O)C(C)S2 (stereo not given)	VP16 counter inconclusive
O=C(CCN1CCN(c2ccccc2)CC1)Nc1ccc(Cl)cc1	RORgamma inh inconclusive
CN(C)S(=O)(=O)c1cccc(-c2cn3cc(Cl)ccc3n2)c1	VP16 counter inconclusive
Cc1ccc2c(c1)sc1nc(=O)ccn12	none
O=C(COC(=O)c1cncc(Br)c1)NCc1cccs1	none (no result: GALK inhibitor, Coupling enz, VP16 counter, RORgamma inh)
CCOCCn1c(CC)nc2ccccc21	none
CN1CCN(CCCNC(=O)c2cnn(-c3ccccc3)c2C2CCN(C(=O)OC(C)(C)C)CC2)CC1	none (no result: GALK inhibitor, Coupling enz, VP16 counter, RORgamma inh)
COc1ccc(C2CC(c3ccc(Cl)cc3)Nc3nc(NC(=O)c4ccco4)nn32)cc1 (stereo not given)	VP16 counter 0.159µM, RORgamma inh 0.708µM
CCOC1CC(C)(C)NC(=S)N1 (stereo not given)	none
CN(C(=O)Cn1nc(Cc2cccnc2)c2ccccc2c1=O)c1cccc(C(F)(F)F)c1	none (no result: GALK inhibitor, Coupling enz, VP16 counter, RORgamma inh)
CCOC(=O)c1cnc2c(C)c(Cl)ccc2c1Nc1ccc(N2CCOCC2)cc1	none (no result: GALK inhibitor, Coupling enz, VP16 counter, RORgamma inh)
C(=C\c1ccccc1)/C=N/Nc1nc(N2CCCCC2)nc(N2CCCCC2)n1	RORgamma inh 0.794µM
O=C(NC(=S)Nc1ccccc1N1CCCCC1)c1ccc(F)cc1Cl	VP16 counter 3.2µM, RORgamma inh 4.5µM (no result: Coupling enz)
Cc1ccc(/C=N/N(C)S(=O)(=O)c2ccc(C)cc2)cc1	VP16 counter 17.8µM
CN(C)c1ccc(NC(=S)N2CCN(c3ncc(C(F)(F)F)cc3Cl)CC2)cc1	VP16 counter inconclusive, RORgamma inh 10µM
COc1cc(/C=C(\C#N)c2nc3ccccc3s2)ccc1OCC(=O)Nc1ccccc1	RORgamma inh 0.13µM (no result: GALK inhibitor)
CCNC(=O)COC(=O)Cc1ccc(Cl)cc1Cl	none
CCc1nc2ccccc2n1CCC(C)C	VP16 counter 12.6µM, RORgamma inh 10µM
Cc1ccc(/C=C/C(=O)OCC(=O)NCc2cccs2)o1	rTrxR1 inhibitor 56.2µM (no result: GALK inhibitor, Coupling enz, VP16 counter, RORgamma inh)
CCOC(=O)C1/C(=N\O)CC(C)(O)C(C(=O)OCC)C1c1ccc(N(C)C)cc1 (stereo not given)	none
COc1ccc(NC(=S)N/N=C2\CC(C)(C)Oc3ccc(O)cc32)cc1	VP16 counter 5.6µM, RORgamma inh 6.3µM
O=C(N/N=C/c1ccncc1)c1ccc(-n2cccc2)cc1	none
Cc1ccccc1NC(=O)C(=O)NCCc1ccccc1	none
COC(=O)c1cccc(/C=N/NC(N)=S)c1O	VP16 counter 7.08µM, RORgamma inh 2µM
CCOc1ccc(C(=O)NC(=S)Nc2ccccn2)cc1[N+](=O)[O-]	VP16 counter inconclusive, RORgamma inh 0.708µM
COc1cccc(N2CCN(C(=O)CCCCCn3c(=S)[nH]c4cc5c(cc4c3=O)OCO5)CC2)c1	RORgamma inh 2.2µM
O=C(NC(=S)Nc1ccc(Cl)c(C(=O)O)c1)c1cccc(COc2ccccc2)c1	RORgamma inh inconclusive, rTrxR1 inhibitor 70.8µM
CCN1CCN(CCNC(=O)c2ccc(/C=C3/Sc4ccccc4N(Cc4cccc(Cl)c4)C3=O)cc2)CC1	VP16 counter inconclusive
